# hgDAF12 agonist – activates the H. glycines DAF-12 receptor ligand-binding domain; HEK293 GAL4-hgDAF12 UAS-luciferase reporter, agonist luminescence; normalized to butyrate control; activation, % at 6.8 µM; 1.8% of 370,000 active;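 active = activation above a cutoff set at the mean of all screened compounds plus 3 SD, cut at about 10% in these data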;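 also: 0% = DMSO wells and 100% = sodium butyrate wells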
# DAX1 inh-1 – NR0B1 (DAX1) inhibition | P51843 | HEK293 Gal4-DAX1 luciferase reporter, luminescence | inhibition, % at 6.75 µM | 0.99% of 340,000 active;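 active = inhibition above the mean over all tested compounds plus 3 SD, cut at about 4.2% in these data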;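 also: 0% = DAX1-transfected cells with DMSO and 100% = empty-vector control cells with DMSO; inhibition shows as a rise in luminescence from relieved DAX1 repression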
# hcDAF-12 act – H. contortus DAF-12 activation, primary screen; 1.4% of 370,000 active; HEK293 hcDAF-12 lit1-tk-luc reporter, luminescence; 0% DMSO, 100% Δ7-dafachronic acid; AID 652067; activation, % at 6.8 µM;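 active = activation above the mean of all tested compounds plus 3 SD, cut at about 5.5% in these data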;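 also: 100% = response to 3 µM Δ7-dafachronic acid high control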
# AHR act – activators of human aryl hydrocarbon receptor; P35869; AHR-responsive luciferase reporter cells, luminescence; activation, % at 5 µM; 2.5% of 320,000 active; AID 2796; in the data active = activation above about 47%;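 also: 0% = vehicle wells and 100% = reference agonist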
# Target sequence (P35869 whole entry, looked up): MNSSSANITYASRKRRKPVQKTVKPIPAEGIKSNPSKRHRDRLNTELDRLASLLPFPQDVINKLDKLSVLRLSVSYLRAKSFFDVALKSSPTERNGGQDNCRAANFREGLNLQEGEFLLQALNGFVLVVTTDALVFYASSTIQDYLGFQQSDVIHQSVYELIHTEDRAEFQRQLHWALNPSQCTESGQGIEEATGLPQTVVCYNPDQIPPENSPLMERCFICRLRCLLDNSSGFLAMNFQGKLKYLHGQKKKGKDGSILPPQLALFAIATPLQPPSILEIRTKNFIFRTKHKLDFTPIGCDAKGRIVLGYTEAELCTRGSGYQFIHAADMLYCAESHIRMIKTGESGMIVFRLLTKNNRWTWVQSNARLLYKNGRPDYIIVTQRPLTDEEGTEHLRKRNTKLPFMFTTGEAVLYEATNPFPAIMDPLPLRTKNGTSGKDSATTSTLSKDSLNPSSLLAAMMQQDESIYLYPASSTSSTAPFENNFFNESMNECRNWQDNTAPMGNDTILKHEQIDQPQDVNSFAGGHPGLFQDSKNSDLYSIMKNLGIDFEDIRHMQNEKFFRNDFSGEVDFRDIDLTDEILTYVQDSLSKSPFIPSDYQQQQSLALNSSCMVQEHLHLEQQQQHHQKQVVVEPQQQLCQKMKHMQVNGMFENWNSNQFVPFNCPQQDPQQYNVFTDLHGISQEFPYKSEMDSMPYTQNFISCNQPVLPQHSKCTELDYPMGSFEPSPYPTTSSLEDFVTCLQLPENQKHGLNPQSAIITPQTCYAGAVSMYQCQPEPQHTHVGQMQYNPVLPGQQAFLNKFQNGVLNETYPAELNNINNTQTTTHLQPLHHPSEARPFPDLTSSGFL
# ssDAF-12 act – activators of S. stercoralis DAF-12 nuclear receptor. HEK293 ssDAF-12/GRIP1 lit1-tk-luc reporter, luminescence; % of 3 µM dafachronic acid response. activation, % at 6.8 µM. 1% of 370,000 active. AID 652126;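 active = activation above the mean over all tested compounds plus 3 SD, cut at about 0.9% in these data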;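 also: 0% = DMSO-only wells and 100% = 3 µM delta7-dafachronic acid wells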
# DAX1 inh-2 – inhibitors of DAX1 repression of SF-1 activated StAR promoter; AID 652010; 1.1% of 370,000 active; inhibition, % at 6.8 µM; HEK293T StAR-luciferase reporter, SF-1/DAX-1 repression relief;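 active = inhibition above the mean over all tested compounds plus 3 SD, cut at about 3.6% in these data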;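 also: 0% = DAX-1 cells with DMSO and 100% = cells lacking DAX-1 with DMSO; higher inhibition means more luminescence from relief of DAX-1 repression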
# hgDAF12 ag – confirmation of H. glycines DAF-12 agonists. 80% of 3,300 active. AID 743050. activation, % at 6.8 µM. HEK293 GAL4-hgDAF12 luciferase reporter, agonist mode; percent of butyrate response. shares compounds with hgDAF12 agonist;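 active = mean activation over triplicate wells above the hit cutoff derived from the earlier primary screen, cut at about 11% in these data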;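 also: 0% = DMSO low control and 100% = 2 mM sodium butyrate high control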
# LXR ag 2 – activates human LXR-beta, counter-screen for DAF-12 agonists; shares compounds with hgDAF12 agonist; HEK293 Gal4-LXR luciferase reporter, 24 h; activation, % at 6.8 µM; 3,300 tested, under 10 active;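 active = mean activation of the triplicate above a set limit carried over from the primary screen, none filed active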
# * = called active by the depositor; nt = not tested or not shown. Rows were chosen to be rich in hits. Some 5.7% of all compounds tested hit in one or more screens of this group.
SMILES,hgDAF12 agonist,DAX1 inh-1,hcDAF-12 act,AHR act,ssDAF-12 act,DAX1 inh-2,hgDAF12 ag,LXR ag 2
COc1ccc(-c2cn3c(C)c(C(=O)NC(C)(C)C)sc3n2)cc1,18*,2,6.0*,55*,1,3,12*,0
Cn1c(NC(=O)C[n+]2cc(-c3ccc(F)cc3)n3c2CCC3)cc(=O)n(C)c1=O,-1,2,-2,0,0,0,nt,nt
O=C(CC1CCCCC1)Nc1nc2ccccc2s1,14*,3,4,16,-1,2,17*,1
COc1ccccc1-c1nnc2n1N=C(c1ccc(O)c(O)c1)CS2,nt,0,nt,15,nt,nt,nt,nt
Cc1ccccc1C1=C/C(=C(\SS/C(C(=O)c2ccc(OCC(=O)O)c(Cl)c2Cl)=C2\C=C(c3ccccc3C)SS2)C(=O)c2ccc(OCC(=O)O)c(Cl)c2Cl)SS1,4,-1,0,nt,-1,0,nt,nt
O=C1NC(c2ccco2)Nc2ccccc21 (stereo not drawn),-1,1,-2,2,-1,0,nt,nt
CC(C)(C)c1ccc(NC(=O)Nc2ccc(F)cc2)cc1,15*,nt,3,8,0,3.6*,15*,1
Fc1cccc(CSc2nnc3c(n2)[nH]c2ccccc23)c1,-1,-2,0,4,-2,-1,nt,nt
Cc1cc2sc(NC(=O)c3ccco3)nc2cc1Cl,14*,2,4,-3,-1,3,20*,1
COc1ccc(C2CC(c3ccc4ccccc4c3)=NN2C(=O)CN2CCC(C(N)=O)CC2)cc1 (stereo not drawn),13*,3,3,4,-1,3,5,0
CCOC(=O)c1ccc2nc(NC(C)=O)sc2c1,14*,2,2,7,-1,2,13*,1
O=C(CN(C(=O)CNS(=O)(=O)c1ccccc1)c1ccc2c(c1)OCCO2)NCc1ccco1,15*,2,-1,0,-1,0,1,0
Cc1nc2cc(NC(=O)Nc3ccc(Br)cc3)ccc2o1,13*,1,2,-1,-1,1,10,1
O=C(N/N=C/c1ccccn1)c1cc(-c2ccc3ccccc3c2)n[nH]1,22*,1,5,8,0,3,1,0
CN(CC(=O)Nc1ccc(F)cc1)C(=O)Cn1cnc2ccc(Cl)cc2c1=O,1,0,-1,-1,0,-1,nt,nt
O=C(Nc1nc2ccc(Br)cc2s1)c1ccco1,13*,1,6.1*,12,1,3,17*,1
Cc1ccc(NC(=O)Cn2ncn3c(cc4ccccc43)c2=O)cc1F,3,0,1,10,0,0,nt,nt
CC(C)(C)n1cnc2cc(NCc3ccc(Br)cc3)ccc21,17*,4.2*,3,13,0,1,13*,1
Cc1nnc(C)n1/N=C/c1cc2ccccc2nc1Cl,1,1,5,2,-1,0,nt,nt
Cc1ccc(NC(=O)Nc2ccc(F)cc2)cc1Cl,15*,0,2,3,0,0,11*,0
O=C(Oc1ccccc1)c1ccccc1,2,0,2,nt,-1,-1,nt,nt
COc1cc(/C=C(\C#N)c2nc3ccccc3[nH]2)cc(OC)c1O,5,1,-2,15,-1,0,nt,nt
CN(CC(=O)Nc1ccccc1Br)C(=O)c1cccnc1Nc1cccc(C(F)(F)F)c1,1,1,2,26,-1,0,nt,nt
CCOC(=O)c1c(C)[nH]c(C(=O)N(C)CC(=O)Nc2ccc(OC)cc2)c1C,-2,2,-1,-1,-2,-1,nt,nt
COc1ccc(NC(=O)c2cc3ccccc3cc2OC)cc1OC,0,1,0,5,-1,-1,nt,nt
SMILES,hgDAF12 agonist,DAX1 inh-1,hcDAF-12 act,AHR act,ssDAF-12 act,DAX1 inh-2,hgDAF12 ag,LXR ag 2
O=C(CCc1c[nH]c2ccccc12)N1CCN(S(=O)(=O)c2ccc([N+](=O)[O-])cc2)CC1,-1,0,0,nt,-1,0,nt,nt
Cc1noc(C)c1S(=O)(=O)N(C)C[C@H]1OCCCC[C@H](C)Oc2ccc(NC(=O)CCCN(C)C)cc2C(=O)N([C@H](C)CO)C[C@@H]1C,2,-1,-1,nt,0,0,nt,nt
COc1ccc(C(=O)N2CCN(C(=O)C3CCCO3)CC2)cc1[N+](=O)[O-] (stereo not drawn),-1,0,0,0,-1,0,nt,nt
COc1cccc(NC(=O)/C=C/c2ccccc2[N+](=O)[O-])c1,16*,2,5,45,0,3,16*,1
COc1cccc([C@@H](NC(=O)C(F)(F)F)[C@@H]2CCCC=C2c2ccccc2)c1,6,nt,0,nt,-1,0,nt,nt
O=C(NCCC1=CCCCC1)Nc1ccc2nsnc2c1,20*,3,5.9*,10,0,3.8*,14*,1
O=C(/C=C/c1ccc(Cl)c(Cl)c1)NC1=NCCS1,13*,1,3,12,0,1,10*,0
COc1ccccc1NS(=O)(=O)c1cccc(NC(=O)c2cc3ccccc3oc2=O)c1,16*,2,5,5,0,3,13*,0
O=C(/C=C/NNC(=O)c1ccccc1)c1ccccc1,8,0,1,21,-1,1,nt,nt
Cc1ccccc1-c1nc2cc(N)ccc2o1,15*,2,4,4,-1,3,13*,1
Cc1ccc(C(=O)N2CCc3ccccc32)o1,15*,1,5,6,2.1*,3.8*,16*,1
CCCN(CCC)S(=O)(=O)c1cccc(C(=O)Nc2ccc3c(c2)OCO3)c1,-1,0,-3,22,-1,0,nt,nt
CCC1CCCCN1CCCNC(=O)C1CC(=O)N(CCc2ccccc2)C1 (stereo not drawn),3,1,-2,2,-2,3,nt,nt
COc1cccc(C(=O)Nc2cc3c(cc2Cl)OCCCO3)c1,14*,2,2,1,0,4,14*,0
CCCC(=O)N=C1SC2CS(=O)(=O)CC2N1c1ccc(-c2nc3ccc(C)cc3s2)cc1 (stereo not drawn),18*,1,6.0*,13,0,2,9,1
COc1cc(SC)ccc1C(=O)NCCOc1ccc(F)cc1,17*,1,4,8,-1,3,10,0
Cc1cccc(NC(=O)COc2ccc(Br)cc2/C=N/O)c1,15*,1,5,19,0,3,11*,0
O=C(Nc1cccc(C(=O)O)c1)Nc1ccccc1Cl,18*,-8,3,-11,0,2,9,1
O=c1[nH]c2ccccc2nc1/C=C/c1ccc(O)cc1,14*,0,-1,nt,-1,0,4,1
COc1ccc2nc(N(CCN(C)C)C(=O)c3ccc4ncsc4c3)sc2c1,14*,0,6.0*,nt,0,3.9*,19*,1

# Compound activity from PubChem.
